Hits are enriched below; roughly 1.2% of the tested compounds scored in any of these assays.
VLA-4 inh – inhibition in a human VLA-4 binding assay; P13612; VLA-4 expressing cells, ligand binding flow cytometry; inhibition, % (about 7 µM as worked out from the volumes in the protocol); 330,000 compounds, 0.2% hits; AID 2557; in the data active = inhibition above about 50%
JMJD2C inh – inhibitors of human GASC-1 (JMJD2C) demethylase. inhibition, % at 2.35 µM. GST-JMJD2C(1-420) H3K9me3 demethylation, DELFIA europium. 330,000 compounds, 0.069% hits;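 active = more than half of a compound's replicate wells show inhibition beyond 50%, single wells judged on their own value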;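 also: signal counts dimethyl H3K9 product captured on neutravidin plate; 0% = median of DMSO wells and 100% = 0.3 times that DMSO median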
GPR7 antagonist – antagonists of human GPR7 (neuropeptides B/W receptor 1). P48145. GPR7-expressing cells, fluorescence antagonist assay. inhibition, % at 4.4 µM. 290,000 compounds, 1.1% hits. AID 1861; in the data active = inhibition above about 16%, passing the limit was not always enough;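 also: cells stimulated with the agonist NPW; 0% = agonist with vehicle and 100% = vehicle without agonist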
pCIP destab – lowers stability of the mouse p/CIP coactivator protein. Q05BA5. F442A p/CIP-EGFP cells, EGFP fluorescence, 16 h. decrease of EGFP signal, % at 10 µM. 290,000 compounds, 0.01% hits. AID 1984;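 active = EGFP signal decrease of at least 30% at 10 µM or well 3 SD below plate mean, unless failing retest; inactive = the rest, including hits failing retest or dose response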
Target sequence (Q05BA5 1-1403): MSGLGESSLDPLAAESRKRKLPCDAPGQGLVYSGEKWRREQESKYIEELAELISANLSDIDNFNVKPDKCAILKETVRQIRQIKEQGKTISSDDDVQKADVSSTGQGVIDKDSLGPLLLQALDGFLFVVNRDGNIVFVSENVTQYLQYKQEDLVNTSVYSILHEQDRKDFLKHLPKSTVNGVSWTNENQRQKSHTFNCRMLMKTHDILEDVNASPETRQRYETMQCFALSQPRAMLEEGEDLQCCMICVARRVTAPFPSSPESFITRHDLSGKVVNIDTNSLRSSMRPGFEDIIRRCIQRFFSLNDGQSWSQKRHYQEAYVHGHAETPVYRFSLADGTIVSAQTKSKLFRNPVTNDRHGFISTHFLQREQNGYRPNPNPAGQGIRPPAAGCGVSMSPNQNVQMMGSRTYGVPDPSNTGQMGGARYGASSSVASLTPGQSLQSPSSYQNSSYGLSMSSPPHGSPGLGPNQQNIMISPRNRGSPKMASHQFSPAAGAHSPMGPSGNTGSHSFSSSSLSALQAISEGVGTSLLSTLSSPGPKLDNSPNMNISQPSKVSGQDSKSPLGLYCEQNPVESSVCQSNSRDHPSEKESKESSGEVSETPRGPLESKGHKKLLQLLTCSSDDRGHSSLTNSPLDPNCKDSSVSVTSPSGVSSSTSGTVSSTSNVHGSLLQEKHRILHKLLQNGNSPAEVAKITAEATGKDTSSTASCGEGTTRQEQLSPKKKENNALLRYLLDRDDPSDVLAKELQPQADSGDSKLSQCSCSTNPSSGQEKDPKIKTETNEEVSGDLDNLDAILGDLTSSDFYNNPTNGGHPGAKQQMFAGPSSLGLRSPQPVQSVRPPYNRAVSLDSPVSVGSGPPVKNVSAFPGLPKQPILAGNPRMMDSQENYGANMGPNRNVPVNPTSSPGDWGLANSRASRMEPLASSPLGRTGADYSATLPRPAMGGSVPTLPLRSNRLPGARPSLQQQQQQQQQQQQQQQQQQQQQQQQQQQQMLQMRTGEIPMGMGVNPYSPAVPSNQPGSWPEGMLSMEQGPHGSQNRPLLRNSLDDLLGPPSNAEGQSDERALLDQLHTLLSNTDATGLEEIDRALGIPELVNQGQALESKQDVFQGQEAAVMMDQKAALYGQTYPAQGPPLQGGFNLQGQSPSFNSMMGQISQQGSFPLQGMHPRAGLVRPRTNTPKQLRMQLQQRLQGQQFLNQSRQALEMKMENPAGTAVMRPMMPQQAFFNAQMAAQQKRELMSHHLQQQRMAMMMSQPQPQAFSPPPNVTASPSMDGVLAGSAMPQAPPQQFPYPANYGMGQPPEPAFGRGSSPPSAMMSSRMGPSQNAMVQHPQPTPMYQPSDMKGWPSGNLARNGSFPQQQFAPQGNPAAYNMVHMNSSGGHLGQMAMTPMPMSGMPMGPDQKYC
VLA-4 allo CP – human VLA-4 allosteric modulation in cherry picked compounds | shares compounds with VLA-4 inh | U937 cells, HUTS-21 LIBS mAb binding, flow cytometry; LDV ligand present at threefold Kd | inhibition, % at 6.7 µM | 1,300 compounds, 2% hits; in the data active = inhibition above about 40%;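 also: 0% = ligand without compound and 100% = no ligand background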
The depositor's hits bear a star; . = not tested or not shown.

SMILES	VLA-4 inh	JMJD2C inh	GPR7 antagonist	pCIP destab	VLA-4 allo CP
c1ccc(CCC2CCCCN2Cc2nc(C3CC3)no2)cc1 (stereo not drawn)	45	7	-5	1	-15
Cc1ccc(NC(=O)c2nc(C)n(-c3ccc([N+](=O)[O-])cc3)n2)cc1	1	-12	-1	-16	.
COc1ccc(NC(=O)CSc2nnnn2C)cc1	-4	-10	-11	4	.
O=C1CCC(c2ccc3c(c2)CCC3)=NN1	53*	-32	-8	3	1
CCOC(=O)C1(Cc2ccccc2Cl)CCN(S(=O)(=O)N(C)C)CC1	11	4	6	-25	.
O=C(Nc1ccccc1Cl)OCc1cncs1	-15	9	-1	0	0
CCc1cc2c(=O)n3c(nc2s1)-c1[nH]c2ccc(OC)cc2c1CC3	45	0	-4	10	-9
Cc1ccc2oc(-c3ccccc3)nc2c1	94*	4	-6	11	5
CC(C)(C)NC(=O)N1c2ccccc2Sc2ccccc21	54*	14	-18	5	3
CCCCOc1ncnc2c1[nH]c1ccc(C)cc12	-10	8	2	-22	6
Cc1ccc(S(=O)(=O)N2[C@@H](c3cccc(C)c3)C(C(=O)O)=C[C@H]2C(C)(C)C)cc1	-13	8	.	.	3
CC(CCc1ccco1)NC(=O)Cn1ncc2c1-c1ccccc1OC2 (stereo not drawn)	57*	8	-5	2	4
CCO[C@H]1OC(C(=O)Nc2ccccc2)=C[C@@H](C)[C@@H]1CCCO	91*	2	-7	-2	-6
NC(=O)c1ccc(NC(=O)COc2cccc3ccccc23)cc1	11	-20	-14	-5	.
Cc1nn(C)c(C)c1CNC(=O)Nc1ccc2c(c1)OCO2	125*	-9	-1	-10	2
CCOC(=O)c1c(NC(C)=O)sc2c(OCC(O)CNC(C)(C)C)c(Br)ccc12 (stereo not drawn)	-1	0	0	-16	.
COc1cc(C(C(=O)NC2CCCCC2)N(Cc2ccco2)C(=O)c2cnccn2)cc(OC)c1OC (stereo not drawn)	1	9	-4	-10	.
CN1C(=O)/C(=N\OC(=O)c2cccc3ccccc23)c2ccccc21	66*	-7	-6	1	0
O=C(Nc1ccc([N+](=O)[O-])cc1)N1CCc2ccccc2C1	-3	-5	4	-14	.
O=C(CNC(=O)C1COc2ccccc2O1)Nc1ccc(F)c(F)c1 (stereo not drawn)	-8	-6	.	.	.
O=[N+]([O-])c1ccc(N2CCCCC2)cn1	5	-2	4	5	.
Cc1ccc(NC(=O)Nc2c(Cl)cccc2Cl)cn1	-4	4	-7	-8	0
CC(C)[C@H](NC(=O)N1c2ccccc2NC(=O)[C@@H]1C(C)C)C(=O)N[C@@H](Cc1ccccc1)C(=O)O	64*	-15	-12	-1	10
O=C(NC1CCCc2ccccc21)c1cccc(Br)c1 (stereo not drawn)	43	-2	-13	-18	-18
CN(C)/C(=C\C(=O)c1ccccc1)C(=O)c1ccccc1	.	.	.	.	-8
SMILES	VLA-4 inh	JMJD2C inh	GPR7 antagonist	pCIP destab	VLA-4 allo CP
Cc1ccc(-c2nnc(N)s2)cc1	46	0	-16	0	-4
CCN(CC)S(=O)(=O)c1ccc(NC(=O)c2ccc(CN3CCOCC3)cc2)cc1	1	-1	15	3	.
Cc1ccc2c(c1C)NC(C)CC2C (stereo not drawn)	-20	-9	-1	-10	.
O=C(CN1CCCCC1)N1N=C(c2cccs2)CC1c1cccs1 (stereo not drawn)	40	11	7	2	-1
N#CCc1ccc(NC(=O)Cn2c(=O)oc3ccccc32)cc1	14	-1	-9	3	-15
Cc1ccc(C)c(S(=O)(=O)Nc2ccc(C(N)=O)cc2)c1	-5	0	-4	-10	-6
CC(=O)NNC(=O)c1csc(-c2csc(C)n2)n1	2	.	-5	-2	.
O=C(NC(=S)N1CCN(Cc2ccc3c(c2)OCO3)CC1)c1ccc(Cl)cc1	-8	-6	11	-12	.
CCN(C(=O)COC(=O)c1cccnc1SC)c1c(N)n(Cc2ccccc2)c(=O)[nH]c1=O	1	2	.	.	.
O=C(COC(=O)c1ccccc1C(=O)c1ccc(Cl)c([N+](=O)[O-])c1)NC1CCCCCC1	62*	11	30*	-17	32
Nc1ncnc2nc(SCCOc3ccc(Cl)cc3)[nH]c12	44	62	-15	-1	-1

High-throughput results deposited in PubChem BioAssay by several laboratories.
